In the supplement of paper PMC6992640:
± gives the standard deviation of the averaged measurements.

Experiments:
Experiment in all cases: cell viability (% of vehicle); higher = less cytotoxic
Details in all cases: 10 µM; 72 h
HCI01 = tested on: HCI01 (cells of a triple-negative basal-like breast cancer xenograft)
HCI03 = tested on: HCI03 (cells of an ER-positive luminal breast cancer xenograft)
HCI09 = tested on: HCI09 (cells of a triple-negative luminal androgen receptor type breast cancer xenograft)
HCI11 = tested on: HCI11 (cells of an ER-positive luminal breast cancer xenograft)
HCI13 = tested on: HCI13 (cells of an ER-positive luminal breast cancer xenograft)
HCI16 = tested on: HCI16 (cells of a triple-negative basal-like breast cancer xenograft)
UCD52 = tested on: UCD52 (cells of a triple-negative basal-like breast cancer xenograft)
WHIM2 = tested on: WHIM2 (cells of a triple-negative basal-like breast cancer xenograft)
WHIM30 = tested on: WHIM30 (cells of a triple-negative basal-like breast cancer xenograft)
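Also: PDX cells carrying CMV promoter-driven luciferase, viability read as total photon flux per second by IVIS imaging following D-luciferin, vehicle control 0.1% DMSO.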

Row | Structure (SMILES) | cell viability (HCI01) | cell viability (HCI03) | cell viability (HCI09) | cell viability (HCI11) | cell viability (HCI13) | cell viability (HCI16) | cell viability (UCD52) | cell viability (WHIM2) | cell viability (WHIM30)
1 | CC(=CC(=O)OCCCCCCCCC(=O)O)CC1OCC(CC2OC2C(C)C(C)O)C(O)C1O (centres undefined) [Mupirocin] | 97.5 ± 17 | 129 | 86.5 ± 23 | 90.6 | 89.6 ± 9.9 | 101 | 84.2 ± 3.4 | 81.9 ± 12 | 113.3 ± 0.3
2 | CCCS(=O)(=O)Nc1ccc(F)c(C(=O)c2c[nH]c3ncc(-c4ccc(Cl)cc4)cc23)c1F [Vemurafenib (PLX4032, RG7204)] | 118 ± 12 | 195 | 114 ± 7.1 | 98.3 | 106 ± 4.2 | 102 | 108 ± 1.8 | 102.2 ± 0.85 | 185 ± 5.3
3 | O=S(=O)([O-])CCS.[Na+] [Mesna] | 112.4 ± 0.12 | 118 | 98.4 ± 6.8 | 103 | 141 ± 28 | 97.2 | 89.3 ± 3.8 | 100 ± 13 | 106 ± 6.6
4 | CC/C(=C(\c1ccccc1)c1ccc(OCCN(C)C)cc1)c1ccccc1 [Tamoxifen] | 39.1 ± 8.5 | 139 | 58.5 ± 44 | 120 | 82.5 ± 42 | 88.8 | 74.5 ± 15 | 70.4 ± 0.76 | 123 ± 9.1
5 | Clc1ccc(C(c2ccccc2Cl)C(Cl)Cl)cc1 (centres undefined) [Mitotane (Lsodren)] | 127 ± 3.6 | 112 | 148 ± 59 | 107 | 91.2 ± 3.4 | 121 | 97.871 ± 0.035 | 96.3 ± 24 | 142 ± 11
6 | CC(=O)C1CCC2C3CCC4=CC(=O)CCC4(C)C3CCC12C (centres undefined) [Progesterone] | 160 ± 12 | 108 | 77.8 ± 41 | 90.6 | 154 ± 6.9 | 113 | 88.9 ± 3.9 | 148 ± 41 | 123 ± 16
7 | CCCC1CC(C(=O)NC(C(C)Cl)C2OC(SC)C(O)C(O)C2O)N(C)C1 (centres undefined) [Clindamycin] | 142 ± 42 | 124 | 83 ± 23 | 106 | 76.4 ± 12 | 122 | 96.8 ± 12 | 117 ± 13 | 116 ± 7.1
8 | CS(=O)(=O)O.CS(=O)(=O)O.N=C(N)c1ccc2cc(OC(=O)c3ccc(N=C(N)N)cc3)ccc2c1 [Nafamostat Mesylate(FUT-175)] | 110 ± 13 | 82 | 43.9 ± 4.1 | 82.1 | 95.5 ± 20 | 98.4 | 106 ± 13 | 100 ± 34 | 105 ± 13
9 | CC(C(=O)O)c1ccc2c(c1)[nH]c1ccc(Cl)cc12 (centres undefined) [Carprofen] | 175 ± 51 | 107 | 112 ± 6 | 95.3 | 102.2 ± 0.8 | 138 | 113 ± 3.4 | 152 ± 30 | 117.4 ± 0.51
10 | O=C(O)Cc1ccccc1Nc1c(Cl)cccc1Cl [Diclofenac] | 92.9 ± 26 | 123 | 84.8 ± 15 | 96.8 | 114 ± 31 | 127 | 90.6 ± 16 | 87.4 ± 0.94 | 92.1 ± 4.7
11 | CS(=O)(=O)O.OC(CCN1CCCCC1)(c1ccccc1)c1ccccc1 [Pridinol Methanesulfonate] | 113 ± 3.7 | 104 | 124 ± 47 | 119 | 92.6 ± 12 | 112 | 86.1 ± 6.1 | 164 ± 89 | 129 ± 10
12 | Cc1ccsc1C(=CCCN1CCC[C@@H](C(=O)O)C1)c1sccc1C [Tiagabine] | 96.4 ± 12 | 81.9 | 105 ± 4.9 | 84.2 | 96.9 ± 1.7 | 115 | 89.1 ± 5.2 | 100 ± 22 | 96 ± 12
13 | CN1C2CCCC1CC(NC(=O)c1nn(C)c3ccccc13)C2.Cl (centres undefined) [Granisetron HCl] | 116 ± 6.1 | 111 | 90.4 ± 1.8 | 97.6 | 96.2 ± 16 | 89.6 | 113 ± 3.7 | 88.1 ± 22 | 115 ± 16
14 | CCCCCCCCCCCCCCCC(=O)OCC=C(C)C=CC=C(C)C=CC1=C(C)CCCC1(C)C [Retinyl (Vitamin A) Palmitate] | 102 ± 22 | 100 | 88.4 ± 3.2 | 88.1 | 79 ± 17 | 104 | 94.3 ± 4.9 | 112 ± 27 | 125 ± 13
15 | Cl.O=C(c1ccc(OCCN2CCCCC2)cc1)c1c(-c2ccc(O)cc2)sc2cc(O)ccc12 [Raloxifene HCl] | 163 ± 35 | 71.2 | 33.7 ± 1.3 | 116 | 50.8 ± 3 | 182 | 80.5 ± 3.9 | 44 ± 7.1 | 156.6 ± 1.1
16 | Nc1ccc(S(=O)(=O)Nc2ncccn2)cc1 [Sulfadiazine] | 131 ± 9.1 | 126 | 158 ± 83 | 103 | 153 ± 29 | 101 | 95.5 ± 16 | 101 ± 21 | 118 ± 18
17 | COc1cc(CNC(=O)CCCCC=CC(C)C)ccc1O [Capsaicin] | 105 ± 8.6 | 120 | 75.8 ± 1.6 | 90.6 | 101 ± 17 | 82.4 | 78.3 ± 5.6 | 90.1 ± 21 | 108 ± 12
18 | Cc1cc(Nc2cc(N3CCN(C)CC3)nc(Sc3ccc(NC(=O)C4CC4)cc3)n2)n[nH]1 [VX-680 (MK-0457,Tozasertib)] | 122 ± 11 | 84.3 | 70 ± 21 | 133 | 81.5 ± 1.7 | 111 | 66.5 ± 10 | 67.6 ± 2.1 | 142 ± 14
19 | Nc1ccn(CC(CO)OCP(=O)(O)O)c(=O)n1.O.O (centres undefined) [Cidofovir dihydrate] | 120 ± 9.9 | 136 | 109 ± 42 | 94.7 | 152 ± 12 | 96.8 | 88 ± 0.94 | 97 ± 24 | 81 ± 1.9
20 | COc1ccc2cccc(CCNC(C)=O)c2c1 [Agomelatine] | 92.5 ± 10 | 139 | 99.7 ± 4.7 | 92.4 | 89.4 ± 2.2 | 105 | 86.1 ± 12 | 89.9 ± 20 | 136 ± 11
21 | CC(C)(C)NCC(O)c1cc(O)cc(O)c1.CC(C)(C)NCC(O)c1cc(O)cc(O)c1.O=S(=O)(O)O (centres undefined) [Terbutaline Sulfate] | 114.4 ± 0.83 | 110 | 98.9 ± 20 | 109 | 88.5 ± 2.1 | 127 | 79.6 ± 5.6 | 106 ± 18 | 123 ± 6
